Consider 26 molecules from PubChem BioAssay (EPA / NIEHS).

The source made the active and inactive calls. Rule for the calls: active = hit-call score of the fitted dose curve at least 0.9, where 1 is the maximum; inactive = score below 0.9.

Test [1] in a line: ATG_M_19_CIS: Attagene CIS-FACTORIAL HepG2 Assay for M19 Transcription Factor (Internal Marker) (AID 2282939). The following applies: HepG2 Attagene CIS-FACTORIAL M19 internal marker reporter; actives raise or lower the signal. In outline: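 In this multiplexed cell assay, transiently transfected HepG2 reporter units report endogenous transcription-factor activity; after 24 hours of treatment, labelled reporter cDNA fragments are quantified by capillary electrophoresis and fitted bidirectionally against DMSO.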

Test [2] can be described thus: ATG_ERE_CIS: Attagene CIS-FACTORIAL HepG2 Assay for Estrogen Response Element (ERE) (AID 2282940). The following applies: HepG2 ERE cis-reporter, Attagene RNA transcript; actives raise or lower the signal. In outline: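 Measuring endogenous transcription factor output, the assay doses transfected HepG2 cells for 24 hours and quantifies reporter transcripts by fluorescent RT-PCR and capillary electrophoresis, with DMSO as baseline.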

A short description of test [3]: ATG_Ets_CIS: Attagene CIS-FACTORIAL HepG2 Assay for human Erythroblast Transformation Specific (ETS) (AID 2282941). Particulars: HepG2 ETS cis-reporter transcription, actives raise or lower the signal. Summed up: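 RT-PCR/capillary electrophoresis fluorescence read-out of reporter mRNA; HepG2 transient multi-reporter transfection; 24 h compound exposure; gain or loss of signal fitted bidirectionally relative to DMSO.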

Test [4] concerns the target Hepatocyte nuclear factor 3-beta (Homo sapiens) (UniProt Q9Y261). Kind of test: ATG_FoxA2_CIS: Attagene CIS-FACTORIAL HepG2 Assay for human Forkhead box A2 (FOXA2) (AID 2282942). Particulars: HepG2 cis-reporter transcription factor activity, 24 h; actives raise or lower the signal. Summed up:
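Fluorescence signal of reporter cDNA fragments, separated by capillary electrophoresis, reflects endogenous transcription factor activity in transfected HepG2 after 24 h. Both increases and decreases fitted against DMSO.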

The nature of test [5]: ATG_FoxO_CIS: Attagene CIS-FACTORIAL HepG2 Assay for human Forkhead box O (FoxO) (AID 2282943). Particulars: HepG2 Attagene cis-reporter, FoxO element, mRNA; actives raise or lower the signal. Summed up:
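HepG2 cells transiently transfected with cis-promoter-driven multiple reporter transcription units; 24 h after chemical dosing, reporter mRNA quantified by RT-PCR, fluorescent primer extension, HpaI digestion and capillary electrophoresis. Bidirectional fitting versus DMSO baseline.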

The nature of test [6]: ATG_GATA_CIS: Attagene CIS-FACTORIAL HepG2 Assay for human GATA Binding Protein (AID 2282944). Particulars: HepG2 GATA cis-element reporter, Attagene multiplex mRNA; actives raise or lower the signal. In outline: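 Measures endogenous transcription factor-driven reporter mRNA in HepG2 cells transiently carrying cis-regulated constructs. 24 h dosing; RNA via oligo(dT) reverse transcription, PCR, HpaI digestion, capillary electrophoresis; fitted relative to DMSO.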

Test [7] can be described thus: ATG_GLI_CIS: Attagene CIS-FACTORIAL HepG2 Assay for human Zinc Finger Protein GLI1 (AID 2282945). Particulars: HepG2, Attagene cis-factorial reporter mRNA, GLI element; actives raise or lower the signal. Summed up: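 HepG2 cells transiently transfected with cis-promoter multiplexed reporter units report endogenous transcription factor activity. After 24 h chemical exposure, reporter mRNA was quantified by RT-PCR, 6-FAM labelling, HpaI digestion and capillary electrophoresis, with bidirectional fitting against DMSO.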

Test [8] addresses Bile acid receptor (Homo sapiens) (UniProt Q96RI1). Kind of test: ATG_IR1_CIS: Attagene CIS-FACTORIAL HepG2 Assay for human Nuclear Receptor Subfamily 1 Group H Member 4 (NR1H4), IR1 submotif (AID 2282946). Particulars: IR1 reporter transcription, actives raise or lower the signal. In outline: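 Readout: reporter transcript levels by RT-PCR with fluorescent capillary electrophoresis, from HepG2 cells transiently transfected with multiplexed cis-regulated reporters and dosed 24 h. Gain- or loss-of-signal fitted versus DMSO negative control.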

Test [9] is described as follows: ATG_ISRE_CIS: Attagene CIS-FACTORIAL HepG2 Assay for human Interferon Regulatory Factor 1 (IRF1) binding to an Interferon-Stimulated Response Element (ISRE) (AID 2282948). Particulars: HepG2 ISRE cis-reporter (Attagene), mRNA transcription readout; actives raise or lower the signal. Summed up: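 Read-out: fluorescent RT-PCR products resolved by capillary electrophoresis, reporting endogenous transcription factor activity via ISRE-driven reporter mRNA in transfected HepG2 cells dosed for 24 h; gain or loss fitted relative to DMSO.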

Test [10] can be described thus: ATG_GRE_CIS: Attagene CIS-FACTORIAL HepG2 Assay for human Glucocorticoid Response Elements (GRE) (AID 2282947). Particulars: HepG2 GRE cis-reporter, Attagene multiplex mRNA; actives raise or lower the signal. In outline: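 HepG2, transient cis-reporter transfection, 24 h. Reporter mRNA: RT-PCR then CE, fluorescence. Fit both directions vs DMSO.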

Bile acid receptor (Homo sapiens), sequence (Q96RI1 whole entry, looked up): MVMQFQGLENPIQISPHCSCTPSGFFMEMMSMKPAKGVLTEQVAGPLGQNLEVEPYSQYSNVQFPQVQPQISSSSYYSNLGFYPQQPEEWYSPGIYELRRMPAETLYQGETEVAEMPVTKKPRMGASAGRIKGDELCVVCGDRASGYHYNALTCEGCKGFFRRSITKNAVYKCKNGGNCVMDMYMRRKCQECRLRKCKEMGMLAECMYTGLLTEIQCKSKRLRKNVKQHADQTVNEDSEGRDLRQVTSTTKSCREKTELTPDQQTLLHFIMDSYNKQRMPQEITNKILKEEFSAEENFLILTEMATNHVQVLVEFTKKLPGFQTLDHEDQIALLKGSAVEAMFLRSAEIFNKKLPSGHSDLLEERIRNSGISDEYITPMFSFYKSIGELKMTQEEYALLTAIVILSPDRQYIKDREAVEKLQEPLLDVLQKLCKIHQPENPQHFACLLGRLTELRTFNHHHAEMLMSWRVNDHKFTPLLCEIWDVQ
Hepatocyte nuclear factor 3-beta (Homo sapiens), sequence (Q9Y261 whole entry, looked up, the tested form may be a part): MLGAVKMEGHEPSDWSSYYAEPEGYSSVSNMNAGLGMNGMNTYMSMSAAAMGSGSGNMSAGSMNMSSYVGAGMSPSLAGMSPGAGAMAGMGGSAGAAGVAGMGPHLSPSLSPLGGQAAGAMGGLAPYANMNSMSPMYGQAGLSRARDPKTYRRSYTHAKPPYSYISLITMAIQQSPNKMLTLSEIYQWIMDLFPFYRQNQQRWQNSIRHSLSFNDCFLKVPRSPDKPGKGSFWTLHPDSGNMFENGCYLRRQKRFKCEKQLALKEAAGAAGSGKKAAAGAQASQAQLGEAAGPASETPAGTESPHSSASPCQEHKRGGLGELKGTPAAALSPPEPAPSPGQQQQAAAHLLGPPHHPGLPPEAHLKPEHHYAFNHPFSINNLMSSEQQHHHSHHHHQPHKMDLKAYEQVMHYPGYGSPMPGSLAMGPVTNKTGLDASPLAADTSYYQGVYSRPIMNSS

Consider `O=S1(=O)OC(c2cc(Br)c(O)c(Br)c2)(c2cc(Br)c(O)c(Br)c2)c2ccccc21`, for which the result in test [1], in [2], in test [3], in test [4], in test [5] and in [6] was inactive. In addition, the call in test [7], in test [8] and in test [9] was inactive.

In general, AC50 refers to the concentration at which the activity in the assay is half-maximal. Take `CCOCn1c(-c2ccc(Cl)cc2)c(C#N)c(Br)c1C(F)(F)F`: the molecule was called inactive in test [1], in test [2], in [4], in test [5] and in [6]. In addition, the half-maximal activity concentration (AC50) was 60.1 µM (active) in test [3], 157 µM (active) in test [7], 38.3 µM (active) in [8] and 1.42 µM (active) in test [9].

`C[As+](C)(C)CC(=O)[O-]`: the call in [1], in test [2], in [3], in test [4], in test [5] and in test [6] was inactive. In addition, the molecule was called inactive in test [7], in test [8], in test [10] and in [9].

Consider `CCCCC(CC)C(=O)Cl` (stereo not given), for which the molecule was called inactive in [1], in test [2], in [3], in [4], in test [5] and in test [6]. Further, the result in test [7], in test [8], in [10] and in [9] was inactive.

For `COC(=O)c1cc(Oc2ccc(Cl)cc2Cl)ccc1[N+](=O)[O-]`, the molecule was classed as inactive in test [1], in test [3], in test [4], in test [5], in [6] and in [7]. The result in test [8] and in [9] was inactive. Also, the concentration at half-maximal activity (AC50) in [2] was 39.1 µM (active).

Consider `C=CC(=O)NC(C)(C)CC(C)=O`, for which the result in test [1], in [2], in test [3], in test [4], in test [5] and in [6] was inactive. For the same molecule, the outcome in test [7], in [10] and in [9] was inactive.

As to `CCCCCCCCCCCCBr`, the result in test [1], in test [2], in test [3], in test [4], in test [5] and in test [6] was inactive. For the same molecule, the outcome in test [7], in test [10] and in test [9] was inactive.

Turning to `O=[N+]([O-])c1c2ccccc2cc2ccccc12`, the molecule was classed as inactive in test [1], in [3], in test [4], in [5], in test [6] and in test [7]. The molecule was called inactive in test [10] and in test [9]. Moreover, in test [2], the AC50 was 7.14 µM (active).

Take `CCOC(=O)CC(=O)CCl`: the call in test [1], in [2], in test [5], in test [6] and in [10] was inactive. Further, the half-maximal activity concentration (AC50) in [3] was 26.4 µM (active); in test [4] it was 133 µM (active); in [7], 26.1 µM (active); in test [9], 31.2 µM (active).

As for `CCCCN(CCCC)C(=S)[S-].CCCCN(CCCC)C(=S)[S-].[Ni+2]`, the call in [1], in test [2], in test [3], in [4], in test [5] and in test [6] was inactive. The call in [7] and in [9] was inactive.

As for `O=C=Nc1ccc(Cl)cc1`, the result in test [1], in test [2], in test [3], in test [4], in test [6] and in test [7] was inactive. Moreover, the molecule was called inactive in test [9]. The AC50 in test [5] is 162 µM (active).

Regarding `C=CCCl`, the outcome in test [1], in [2], in [3], in test [4], in test [5] and in test [6] was inactive. Besides, the molecule was called inactive in test [7], in [10] and in test [9].

For the molecule `Cc1cc(Cl)ccc1OC(C)C(=O)O` (stereo not given), the result in [1], in test [2], in test [3], in test [4], in test [5] and in test [6] was inactive. In addition, the molecule was called inactive in test [7] and in test [9].

Take `Cc1c([N+](=O)[O-])c(C)c([N+](=O)[O-])c(C(C)(C)C)c1[N+](=O)[O-]`: the call in test [1], in [3], in test [4], in test [5], in test [6] and in test [7] was inactive. Further, in test [10], the call was inactive. Moreover, the AC50 in test [2] was 23.7 µM (active); in test [9] it was 22.5 µM (active).

Consider `CCNc1nc(NCC)nc(SC)n1`, for which the result in test [1], in test [2], in [3], in test [4], in test [5] and in test [6] was inactive. The result in [7], in test [10] and in test [9] was inactive.

For `O=S(=O)(Oc1ccc(Cl)cc1)c1ccc(Cl)cc1`, the molecule was called inactive in test [1], in test [2], in test [3], in test [4], in test [5] and in test [6]. In addition, the result in [7], in test [10] and in test [9] was inactive.

On to `CC(C)(C1CCC(O)CC1)C1CCC(O)CC1` (stereo not given), for which the molecule was called inactive in [1], in test [3], in test [4], in test [5], in [6] and in [7]. For the same molecule, the molecule was classed as inactive in test [9]. Besides, the AC50 in test [2] is 20.4 µM (active).

On to `O=C1c2ccccc2C(=O)C1C(=O)C(c1ccccc1)c1ccc(Cl)cc1` (stereo not given), for which the AC50 is 33.4 µM (active) in test [1]; 182 µM (active) in [3]; 11.9 µM (active) in [4]; 54.6 µM (active) in test [5]; 166 µM (active) in test [7]; 20 µM (active) in test [9]. The molecule was called inactive in test [2] and in test [6].

For `CCCSP(=S)(OCC)Oc1ccc(Cl)cc1Cl` (stereo not given), the outcome in [1], in test [3], in test [4], in test [5], in test [6] and in test [7] was inactive. In addition, the result in test [10] and in test [9] was inactive. In addition, the AC50 in test [2] is 10.3 µM (active).

As to `CCN(CC)C(=O)C(Cl)=C(C)OP(=O)(OC)OC`, the molecule was called inactive in test [1], in test [2], in test [3], in test [4], in [5] and in [6]. For the same molecule, the result in test [7], in [10] and in test [9] was inactive.

Regarding `CCOP(=S)(OCC)Oc1ccc(Cl)cc1Cl`, the outcome in [1], in test [3], in [4], in test [5], in test [6] and in test [7] was inactive. The call in test [10] and in test [9] was inactive. Besides, in [2], the half-maximal activity concentration (AC50) was 10.1 µM (active).

In the case of `O=CCCl`, the call in [1], in test [2], in test [3], in test [4], in [6] and in [10] was inactive. Moreover, the AC50 is 26.6 µM (active) in test [5], 25.5 µM (active) in test [7] and 51.9 µM (active) in test [9].

With `Oc1c(Br)cc(Br)cc1Br`, the call in test [1], in test [3], in test [4], in test [5], in [6] and in test [7] was inactive. Moreover, the result in [9] was inactive. The AC50 in test [2] is 24.9 µM (active).

Turning to `O=C(O)COc1ccc(Cl)cc1`, the molecule was called inactive in test [1], in [2], in test [3], in [4], in test [5] and in [6]. In addition, the molecule was called inactive in [7], in test [10] and in test [9].

Regarding `CCCCN(CCCC)C(=S)S`, the outcome in test [1], in test [2], in test [3], in [5], in [6] and in test [10] was inactive. Also, the results for the concentration at half-maximal activity (AC50) in [4], in [7] and in [9] were 100 µM (active), 140 µM (active) and 126 µM (active), respectively.

Consider `CC(C)(c1ccccc1)c1cc(-n2nc3ccccc3n2)c(O)c(C(C)(C)c2ccccc2)c1`, for which the molecule was called inactive in test [1], in test [2], in [3], in test [4], in test [5] and in test [6]. The result in [7], in [10] and in test [9] was inactive.
